# Lmaj promast: reduces viability of Leishmania major promastigotes. AID 1063. resazurin fluorescence viability. inhibition, % at 10 µM. actives 9% (n = 200,000); in the data active = inhibition above about 50%;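 note: promastigotes grown with compound for 44 hours at 28 °C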
# Autophagy HCS: autophagy modulation, high-content screen; calls only at 10 µM (by protocol); actives 0.98% (n = 190,000); MEF GFP-LC3 puncta imaging; test concentration mostly 10 µM;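 active = percentage of spot-positive cells more than 3 SD above its plate mean, without a fluorescence outlier flag or 80% toxicity; inconclusive = no clear call, values can overlap the other calls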;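 note: spot-positive cell cutoff set from DMSO-treated cells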
# Insulin prom up: MIN6 insulin promoter up-regulation; actives 0.3% (n = 190,000); MIN6 insulin promoter-GFP reporter, high-content imaging; hits give high values; z-score at 5 µM; AID 1625;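 active = z-score above 3 at 5 µM with at least 500 cells counted in the well; inconclusive = wells under 500 cells, flagged as cytotoxic or low count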
# WT yeast gro inh: growth inhibition of WT yeast, mitochondrial fusion screen | inhibition, % at 10 µM | actives 2.1% (n = 190,000) | mitochondrial fusion phenotypic screen, WT strain; in the data active = inhibition above about 58%; tested in S. cerevisiae
# INS promoter inh: TRM-6 insulin promoter activity inhibition. inhibition, % at 2 µM. actives 0.9% (n = 130,000). AID 1273. TRM-6 cells (human fetal islet line), insulin promoter-eGFP reporter, imaging; reporter expression induced with tamoxifen;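 active = inhibition above the mean plus 3 SD, with well images judged a real hit on visual review, cut at about 60% in these data, passing the limit was not always enough; inconclusive = inhibition over the cutoff but images rejected on review; inactive = inhibition not above the cutoff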
# Starred values were filed as active, the others as inactive; i = inactive; ? = inconclusive; · = not tested or not shown; + = active, no number. An excerpt weighted towards active compounds, which were near 11% of everything screened.
SMILES,Lmaj promast,Autophagy HCS,Insulin prom up,WT yeast gro inh,INS promoter inh
CCOc1cc(CNC2CCCC2)cc(Cl)c1OCc1ccc(F)cc1,100*,i,-0.96,54,-70
Cc1nc(S(=O)(=O)N(C)c2ccccc2)c(C#N)c(C)c1Cl,72*,i,·,0,0
CC1CCN(C(=O)/C=C/c2ccc(C(C)(C)C)cc2)CC1,30,i,0.04,62*,-41
Cc1cc(C(=O)CSc2ncccn2)c(C)n1-c1cccc(F)c1,-2,i,0.09,-9,12
CCCc1cc2c(=O)c(-c3ccc4c(c3)OCCO4)coc2cc1OS(C)(=O)=O,76*,i,-0.21,4,-4
O=S(=O)(NCc1ccccn1)c1ccc(Cl)s1,2,i,-0.95,2,·
Cc1ccccc1OCC(O)CN1CCC(C)CC1 (stereo not drawn),72*,i,-0.1,3,-5
Cc1ccc(Nc2nc(NCCCN3CCOCC3)nc(N)c2[N+](=O)[O-])cc1C,52*,i,-0.82,27,·
Cc1cc(C(=O)COC(=O)c2ccc[nH]c2=O)c(C)n1-c1ccc(F)cc1,69*,i,-0.2,-5,0
Cn1cnnc1SCC(=O)N1c2ccccc2-c2c(ssc2=S)C1(C)C,·,·,-0.06,·,·
COc1cc(/C=N/NC(=O)CN(Cc2ccco2)S(=O)(=O)c2ccccc2)ccc1O,15,i,-0.53,2,·
FC(F)(F)c1nnc2ccc(Sc3ccccn3)nn12,-7,i,-0.03,-2,·
CCN(Cc1cc(=O)n2ccsc2n1)Cc1nc2cc(OC)c(OC)cc2c(=O)[nH]1,·,·,0.09,·,·
C=CCOC(=O)C(C#N)c1nc2ccccc2nc1N1CCN(c2ccccc2OCC)CC1 (stereo not drawn),10,i,-1.2,9,·
CCc1nnc(NC(=O)CSc2nnc(-c3ccccc3OC)n2-c2ccc(C)cc2)s1,57*,i,0.59,13,23
Fc1ccccc1COc1ccccc1/C=N/Nc1nc(N2CCCC2)nc(N2CCCC2)n1,50*,i,-0.32,10,17
COc1ccc(N=C2SC(C(=O)N3CCN(c4ccc([N+](=O)[O-])cc4)CC3)CC(=O)N2C)cc1 (stereo not drawn),52*,i,-0.16,2,-5
CCC(C)/C(C)=N/NC(=O)c1ccc(CSc2nc3ccccc3s2)cc1 (stereo not drawn),13,i,0.23,20,100*
O=S(=O)(NCC1CCCO1)c1ccc(Cl)nc1 (stereo not drawn),·,·,-0.44,·,·
COC(=O)COc1ccc(/C=N/NC(=O)c2ccc(N(Cc3ccccc3)S(C)(=O)=O)cc2)cc1,58*,i,-0.15,-8,22
COc1cc(C(=O)Nc2c(C)cc(C)cc2C)c(Br)c(OC)c1OC,4,i,-0.94,8,·
CCc1ccccc1N(C1=NCCCS1)S(=O)(=O)c1ccc(C(C)(C)C)cc1,33,i,0.56,66*,-8
CC(C)c1nc2sc3c(SCC(N)=O)ncnc3c2c2c1CCC2,·,·,-0.17,·,·
O=S(=O)(c1ccc(Cl)cc1)N1c2ccccc2Oc2nc3ccccc3nc21,-3,i,·,-10,10
CC(=O)c1cn(-c2ccc(Cl)cc2)c(=O)n(Cc2ccc(Br)cc2)c1=O,9,i,-0.6,-12,·
SMILES,Lmaj promast,Autophagy HCS,Insulin prom up,WT yeast gro inh,INS promoter inh
C=CCNCCCCOc1ccc(Br)cc1C,99*,i,-0.52,3,-26
COc1ccc(S(=O)(=O)n2cnc(C)c2)cc1,-1,i,0.39,4,·
Cc1cc(OCCCCCNCCO)ccc1Cl,100*,i,-0.85,1,11
Cc1ccc(S(=O)(=O)Nc2ccccc2CNC2CCCCC2)cc1,3,i,-0.44,7,·
c1ccc2[nH]c(-c3cscn3)nc2c1,-2,i,·,11,67*
COc1cccc(C(=O)COC(=O)c2ccc(NC(C)=O)cc2)c1,81*,i,-0.27,-4,32
O=C(/C=C/c1ccc(F)cc1)NC(Cc1c[nH]c2ccccc12)C(=O)O (stereo not drawn),-3,i,-0.01,6,·
Cc1ccc(Nc2c([N+](=O)[O-])cc(C(=O)N3CC(=O)Nc4ccccc43)cc2[N+](=O)[O-])c(C)c1,88*,i,0.04,-1,13
COc1cc(CNCc2ccccn2)ccc1OCC(N)=O,-2,i,0.27,-5,·
CCC(C)NC(=O)Nc1ccc(F)c(Cl)c1 (stereo not drawn),96*,i,·,-11,·
COc1cccc(C2CC(c3cccc(Br)c3)n3nc(N)nc3N2)c1 (stereo not drawn),75*,i,1.5,9,·
O=[N+]([O-])c1ccc(N/N=C/c2c[nH]c3ccccc23)c(S(=O)(=O)Nc2ccc(Cl)cc2)c1,24,+,·,95*,-20
Cc1cc(-c2cc(-c3ccccc3)on2)nc(NCC2CC2)n1,·,·,-0.32,·,·
S=C(NNc1ccc2ccccc2c1)NC1CCCCC1,13,i,0.28,78*,-22
CCCCOc1ccc(C(=O)NNC(=S)NC(=O)CC)cc1,93*,i,0.14,88,21
CC(C)(C)NC(=O)CSc1nc2ccc(NC(=O)CSc3nnc(N)s3)cc2s1,71*,i,-0.24,-15,-11
COc1ccccc1N(C)S(=O)(=O)c1ccc(C(=O)OCC(=O)N2CCC2)cc1,83*,i,0.71,-12,·
O=C(NNc1ccccc1)C(CCO)C(=O)NNc1ccccc1,76*,i,1.3,27,·
CS(=O)(=O)N(CC(=O)N1CCN(c2ccccc2)CC1)c1ccccc1Cl,0,i,·,·,6
Cc1cccc(C)c1OCC(O)CN(Cc1ccccc1O)C1CCCCC1 (stereo not drawn),94*,i,-0.59,24,·
Cc1ccc2c(c1)c1c(n2CC(O)Cn2c(C)nc3ccccc32)C(=O)CCC1 (stereo not drawn),21,i,1.5,11,·
CCOc1ccc2cc(C#N)c(SCC(=O)N3CCCC3)nc2c1,25,i,·,·,-29
CCCCOC(=O)Nc1cc(C(=O)OC)ccc1C(=O)OC,-3,i,1.4,8,65*
CCCCNCC(O)(c1ccc(Cl)cc1)c1ccc(Cl)cc1,90*,i,-1.7,19,·
NNc1nc(N)c2c(n1)-c1ccccc1CC21CCCC1,100*,i,1.1,-2,·
SMILES,Lmaj promast,Autophagy HCS,Insulin prom up,WT yeast gro inh,INS promoter inh
COC(=O)[C@@]1(Cc2ccccc2)[C@H]2c3cc(C(=O)N4CCCC4)n(CCSCCO)c3C[C@H]2CN1C(=O)c1ccccc1,9,+,-1.4,11,25
C(=N\NCc1ccccc1)/c1ccc2nccnc2c1,·,·,0.1,·,·
Cc1cc(=O)n2c(n1)NC(Nc1cccc(C)c1C)=NC2c1ccccc1 (stereo not drawn),·,·,-0.26,·,·
Cc1ccc(NC(=S)NCCSc2ccc(Cl)cc2)cc1,28,i,·,25,36
CCc1cc(=O)oc2c(C)c(OCC(=O)N3CCCc4ccccc43)ccc12,89*,i,-1.1,-4,11
CCOc1cccc2c1OC(c1cc(OC)c(OC)c(OC)c1)N1N=C(c3ccc(C)o3)CC21 (stereo not drawn),10,i,-0.13,21,13
O=S(=O)(/C=C/c1ccccc1)N1CCN(Cc2ccccc2)CC1,78*,i,0.38,47,·
